This passage reports log2 fold change results from the supplement of paper PMC10849652.

Targets with a hit are over-represented here; the source holds about 7,900 in all. About 0.6% of all pairs of compound and target were hits.

UniProt O95628, sequence (O95628 whole entry, looked up): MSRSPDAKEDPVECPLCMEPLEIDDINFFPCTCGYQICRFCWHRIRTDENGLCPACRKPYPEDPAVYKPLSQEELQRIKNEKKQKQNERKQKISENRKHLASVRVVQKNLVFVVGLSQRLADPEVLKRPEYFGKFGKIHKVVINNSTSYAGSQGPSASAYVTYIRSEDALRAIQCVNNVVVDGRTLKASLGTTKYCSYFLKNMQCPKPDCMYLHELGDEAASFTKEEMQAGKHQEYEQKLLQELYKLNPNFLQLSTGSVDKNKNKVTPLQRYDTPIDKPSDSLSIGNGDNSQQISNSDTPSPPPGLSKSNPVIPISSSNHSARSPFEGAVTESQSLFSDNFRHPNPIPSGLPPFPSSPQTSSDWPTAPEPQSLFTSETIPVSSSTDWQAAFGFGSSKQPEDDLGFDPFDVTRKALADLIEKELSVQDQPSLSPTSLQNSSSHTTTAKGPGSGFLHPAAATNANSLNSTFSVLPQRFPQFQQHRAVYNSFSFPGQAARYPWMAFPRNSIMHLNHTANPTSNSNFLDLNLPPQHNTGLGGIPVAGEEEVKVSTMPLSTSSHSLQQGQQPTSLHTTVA
UniProt Q9ULV3, sequence (Q9ULV3 whole entry, looked up): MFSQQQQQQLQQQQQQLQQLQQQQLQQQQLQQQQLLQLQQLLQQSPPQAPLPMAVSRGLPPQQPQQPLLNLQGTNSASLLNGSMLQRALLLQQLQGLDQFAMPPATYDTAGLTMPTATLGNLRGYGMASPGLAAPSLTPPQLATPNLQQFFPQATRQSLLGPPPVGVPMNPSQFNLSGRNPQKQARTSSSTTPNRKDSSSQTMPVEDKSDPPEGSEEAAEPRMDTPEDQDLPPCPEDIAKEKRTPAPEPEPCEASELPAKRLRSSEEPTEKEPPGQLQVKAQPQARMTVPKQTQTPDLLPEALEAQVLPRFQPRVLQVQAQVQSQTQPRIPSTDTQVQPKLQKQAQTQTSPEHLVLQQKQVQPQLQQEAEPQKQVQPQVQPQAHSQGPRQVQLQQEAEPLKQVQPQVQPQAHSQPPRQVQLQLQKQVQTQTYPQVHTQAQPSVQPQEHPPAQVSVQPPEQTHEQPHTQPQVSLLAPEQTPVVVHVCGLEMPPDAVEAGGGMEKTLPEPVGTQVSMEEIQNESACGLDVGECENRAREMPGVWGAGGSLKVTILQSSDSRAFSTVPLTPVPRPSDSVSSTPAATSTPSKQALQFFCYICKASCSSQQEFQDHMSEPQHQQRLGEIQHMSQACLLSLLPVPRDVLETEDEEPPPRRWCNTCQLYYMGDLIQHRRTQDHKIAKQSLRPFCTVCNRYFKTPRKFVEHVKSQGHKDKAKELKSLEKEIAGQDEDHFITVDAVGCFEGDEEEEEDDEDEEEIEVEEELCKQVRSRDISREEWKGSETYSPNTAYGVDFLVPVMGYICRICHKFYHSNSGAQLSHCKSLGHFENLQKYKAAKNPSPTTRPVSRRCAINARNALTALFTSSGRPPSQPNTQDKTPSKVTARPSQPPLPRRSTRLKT
UniProt Q9Y646, sequence (Q9Y646 whole entry, looked up): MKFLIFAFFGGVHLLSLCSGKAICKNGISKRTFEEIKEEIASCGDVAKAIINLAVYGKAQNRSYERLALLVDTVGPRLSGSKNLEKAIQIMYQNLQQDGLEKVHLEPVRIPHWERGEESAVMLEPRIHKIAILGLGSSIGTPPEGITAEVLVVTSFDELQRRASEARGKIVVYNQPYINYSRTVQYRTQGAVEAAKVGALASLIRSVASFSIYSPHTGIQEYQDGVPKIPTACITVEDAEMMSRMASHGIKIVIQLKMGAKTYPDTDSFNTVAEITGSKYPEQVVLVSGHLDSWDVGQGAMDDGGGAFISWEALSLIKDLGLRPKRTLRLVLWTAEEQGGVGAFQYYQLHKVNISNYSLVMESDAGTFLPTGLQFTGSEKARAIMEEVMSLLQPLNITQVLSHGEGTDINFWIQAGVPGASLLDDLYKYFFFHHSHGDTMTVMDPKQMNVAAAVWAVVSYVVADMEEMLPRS
UniProt Q14839, sequence (Q14839 whole entry, looked up): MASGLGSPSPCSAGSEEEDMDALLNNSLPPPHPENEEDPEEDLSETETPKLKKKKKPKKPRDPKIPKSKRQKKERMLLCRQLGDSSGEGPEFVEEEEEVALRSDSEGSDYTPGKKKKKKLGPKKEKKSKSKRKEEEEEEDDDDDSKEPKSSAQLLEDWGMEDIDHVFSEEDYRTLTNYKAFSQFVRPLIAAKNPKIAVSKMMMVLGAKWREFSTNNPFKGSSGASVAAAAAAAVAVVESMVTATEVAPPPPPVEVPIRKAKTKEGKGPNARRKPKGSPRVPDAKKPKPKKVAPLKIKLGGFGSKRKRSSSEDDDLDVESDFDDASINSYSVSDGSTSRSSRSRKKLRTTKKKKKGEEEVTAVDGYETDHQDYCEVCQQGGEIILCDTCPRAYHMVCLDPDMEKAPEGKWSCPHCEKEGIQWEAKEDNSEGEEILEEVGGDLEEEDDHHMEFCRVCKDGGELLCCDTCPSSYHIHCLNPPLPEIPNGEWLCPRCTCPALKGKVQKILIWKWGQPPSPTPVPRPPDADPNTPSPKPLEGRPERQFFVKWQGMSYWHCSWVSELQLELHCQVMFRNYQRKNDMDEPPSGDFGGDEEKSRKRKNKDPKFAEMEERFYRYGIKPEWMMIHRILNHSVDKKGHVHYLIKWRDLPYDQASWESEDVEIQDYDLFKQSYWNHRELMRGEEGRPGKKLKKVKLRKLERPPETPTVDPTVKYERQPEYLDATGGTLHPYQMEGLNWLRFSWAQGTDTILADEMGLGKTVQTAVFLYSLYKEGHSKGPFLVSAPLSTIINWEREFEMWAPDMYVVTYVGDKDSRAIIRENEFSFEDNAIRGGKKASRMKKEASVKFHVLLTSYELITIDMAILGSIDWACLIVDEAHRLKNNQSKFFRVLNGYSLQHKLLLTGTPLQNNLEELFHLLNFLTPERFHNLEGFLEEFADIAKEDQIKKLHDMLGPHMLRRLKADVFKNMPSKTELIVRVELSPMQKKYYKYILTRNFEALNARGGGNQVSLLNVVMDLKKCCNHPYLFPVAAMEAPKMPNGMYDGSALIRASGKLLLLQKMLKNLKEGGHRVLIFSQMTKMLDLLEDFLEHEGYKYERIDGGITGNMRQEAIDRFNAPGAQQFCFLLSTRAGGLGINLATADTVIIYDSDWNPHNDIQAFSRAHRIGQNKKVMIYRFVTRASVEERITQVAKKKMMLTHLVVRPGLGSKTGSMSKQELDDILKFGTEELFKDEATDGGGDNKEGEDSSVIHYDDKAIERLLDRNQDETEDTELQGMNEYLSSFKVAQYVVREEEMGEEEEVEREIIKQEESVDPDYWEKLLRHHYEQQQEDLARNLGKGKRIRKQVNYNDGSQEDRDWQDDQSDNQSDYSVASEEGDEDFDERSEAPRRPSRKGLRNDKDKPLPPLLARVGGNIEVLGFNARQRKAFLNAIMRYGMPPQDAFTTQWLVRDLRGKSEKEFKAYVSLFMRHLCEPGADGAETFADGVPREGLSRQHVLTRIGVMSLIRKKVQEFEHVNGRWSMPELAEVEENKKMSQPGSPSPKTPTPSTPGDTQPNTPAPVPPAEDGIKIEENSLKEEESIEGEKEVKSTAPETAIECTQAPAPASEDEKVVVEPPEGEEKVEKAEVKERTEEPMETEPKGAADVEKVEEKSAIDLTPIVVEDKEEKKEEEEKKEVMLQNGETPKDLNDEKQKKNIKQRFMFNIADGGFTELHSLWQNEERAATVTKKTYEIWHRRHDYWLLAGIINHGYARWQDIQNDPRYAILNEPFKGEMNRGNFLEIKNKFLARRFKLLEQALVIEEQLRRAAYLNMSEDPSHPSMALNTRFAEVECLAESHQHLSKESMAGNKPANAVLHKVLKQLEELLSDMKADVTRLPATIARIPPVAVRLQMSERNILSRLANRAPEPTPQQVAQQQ
UniProt Q9H444, sequence (Q9H444 whole entry, looked up): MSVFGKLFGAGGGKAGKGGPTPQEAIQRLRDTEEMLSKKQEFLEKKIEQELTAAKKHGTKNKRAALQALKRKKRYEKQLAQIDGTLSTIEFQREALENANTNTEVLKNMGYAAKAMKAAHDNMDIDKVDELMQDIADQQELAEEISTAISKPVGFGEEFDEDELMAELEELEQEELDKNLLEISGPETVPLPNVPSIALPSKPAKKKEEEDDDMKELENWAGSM
UniProt Q7KZN9, sequence (Q7KZN9 whole entry, looked up): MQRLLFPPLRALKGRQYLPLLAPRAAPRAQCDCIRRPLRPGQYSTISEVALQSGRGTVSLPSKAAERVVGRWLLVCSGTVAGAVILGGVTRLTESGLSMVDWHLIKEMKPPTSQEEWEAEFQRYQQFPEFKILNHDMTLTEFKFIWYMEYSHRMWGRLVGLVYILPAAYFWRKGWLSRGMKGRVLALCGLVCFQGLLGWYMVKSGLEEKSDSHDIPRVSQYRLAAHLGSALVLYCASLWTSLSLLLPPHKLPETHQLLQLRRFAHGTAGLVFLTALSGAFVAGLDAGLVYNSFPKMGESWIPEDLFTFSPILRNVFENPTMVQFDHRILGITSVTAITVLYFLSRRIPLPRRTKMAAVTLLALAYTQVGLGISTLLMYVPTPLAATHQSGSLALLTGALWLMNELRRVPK
UniProt P48729, sequence (P48729 whole entry, looked up): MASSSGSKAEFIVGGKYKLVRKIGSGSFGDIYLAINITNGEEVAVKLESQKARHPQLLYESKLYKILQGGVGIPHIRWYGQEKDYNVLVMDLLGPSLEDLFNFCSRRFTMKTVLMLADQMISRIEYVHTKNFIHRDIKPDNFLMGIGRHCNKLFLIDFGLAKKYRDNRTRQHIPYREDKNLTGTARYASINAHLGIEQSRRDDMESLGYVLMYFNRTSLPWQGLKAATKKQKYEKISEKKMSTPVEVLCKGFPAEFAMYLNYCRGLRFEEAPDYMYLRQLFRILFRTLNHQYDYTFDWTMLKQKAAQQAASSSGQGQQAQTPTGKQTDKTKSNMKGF
UniProt P24311, sequence (P24311 whole entry, looked up): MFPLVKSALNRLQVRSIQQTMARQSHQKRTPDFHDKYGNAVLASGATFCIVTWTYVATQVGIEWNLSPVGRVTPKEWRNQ
UniProt Q5RI15, sequence (Q5RI15 whole entry, looked up): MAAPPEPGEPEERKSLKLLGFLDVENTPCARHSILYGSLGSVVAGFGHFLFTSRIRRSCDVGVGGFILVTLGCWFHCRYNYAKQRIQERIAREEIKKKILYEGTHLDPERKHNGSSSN

Compound in the first experiment: Cc1sc2c(c1C)C(c1ccc(Cl)cc1)=N[C@@H](CC(=O)OC(C)(C)C)c1nnc(C)n1-2
Kind of experiment: log2 fold change, soluble protein after heating vs DMSO (PISA); higher = thermal stabilisation; K562 cells, 10 uM, 30 min; active = over 0.2 and 3.5 SD of the protein, either way, in both replicates (recomputed). The gist of the method:
(§1)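 Quantification of soluble protein used TMTpro 16plex LC-MS/MS, with channel sums equalised. Samples were the supernatant after 21,000xg for 90 min of pooled aliquots from K562 cells (2×10^6 cells/mL) treated with 10 μM compound for 30 min, heated for 3 min over 48°C-58°C, and extracted in PBS with 0.5% NP-40 at 4°C. Values, from duplicates, describe thermal stability against control samples on a log2 fold-change scale.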
For the target CPQ (UniProt Q9Y646), the log2 fold change is -0.031 (inactive). On the same count and under the same terms, with COX15 (UniProt Q7KZN9) the figure was -0.013 (inactive); with CHMP4B (UniProt Q9H444), 0.056 (inactive).

On to CSNK1A1 (UniProt P48729), for which the log2 fold change is 0.046 (inactive).

For the target CIZ1 (UniProt Q9ULV3), the log2 fold change was 0.062 (inactive). Still for that read-out and setting: with CHD4 isoform 2 (UniProt Q14839) the figure was 0.049 (inactive); with CNOT4 isoform 9 (UniProt O95628), -0.067 (inactive).

COX7B (UniProt P24311): the log2 fold change is -0.018 (inactive).

Compound in a further experiment: c1ccc([C@@H]2C[C@H]2NC2CCNCC2)cc1
The description is as above. The gist of the method:
as §1
On to CDC42BPB (UniProt Q9Y5S2), for which the log2 fold change was -0.004 (inactive).

As to CASC3 (UniProt O15234), the log2 fold change is 0.025 (inactive).

As for CCNB1 (UniProt P14635), the log2 fold change is 0.026 (inactive). With CCAR2 isoform 2 (UniProt Q8N163), the log2 fold change is 0.011 (inactive).

Turning to COX20 isoform 2 (UniProt Q5RI15), the log2 fold change was 0.042 (inactive). Regarding CLCN7 (UniProt P51798), the log2 fold change is -0.032 (inactive). Take CDK5RAP1 (UniProt Q96SZ6): the log2 fold change is -0.023 (inactive). COPS3 (UniProt Q9UNS2): the log2 fold change was -0.005 (inactive). As for CPT1A (UniProt P50416), the log2 fold change is -0.118 (inactive). Take CCNK isoform 4 (UniProt O75909): the log2 fold change was 0.069 (inactive).

As for CORO2A (UniProt Q92828), the log2 fold change is 0.071 (inactive). Same read-out and setting: the figure for CSNK2B (UniProt P67870) is 0.018 (inactive). Turning to CNOT1 (UniProt A5YKK6), the log2 fold change is -0.021 (inactive).

On to CRLF3 (UniProt Q8IUI8), for which the log2 fold change is -0.036 (inactive). Regarding CTBS (UniProt Q01459), the log2 fold change was -0.006 (inactive). On the same count and under the same terms, the figure for CDK5RAP3 isoform 4 (UniProt Q96JB5) is -0.05 (inactive); for CSNK2A2 (UniProt P19784) it is 0.012 (inactive). Still for that read-out and setting: the figure for CHERP (UniProt Q8IWX8) is 0.018 (inactive); for CRK (UniProt P46108) it is -0.01 (inactive); for CNOT4 isoform 6 (UniProt O95628) it is 0.018 (inactive). For the target CHEK1 (UniProt O14757), the log2 fold change is 0.01 (inactive). On the same count and under the same terms, with C4orf33 (UniProt Q8N1A6) the figure was -0.003 (inactive); with CPQ (UniProt Q9Y646), 0.084 (inactive); with COX15 (UniProt Q7KZN9), -0.02 (inactive). In the case of CHMP4B (UniProt Q9H444), the log2 fold change is 0.054 (inactive). For CSNK1A1 (UniProt P48729), the log2 fold change was 0.02 (inactive). For the target CIZ1 (UniProt Q9ULV3), the log2 fold change was 0.029 (inactive).

As to CHD4 isoform 2 (UniProt Q14839), the log2 fold change was 0.032 (inactive).

On to CNOT4 isoform 9 (UniProt O95628), for which the log2 fold change was -0.055 (inactive).

Regarding COX7B (UniProt P24311), the log2 fold change was 0.018 (inactive).
